High-throughput results as filed in PubChem BioAssay.
Sampled rows, rich in hits. Any-hit rate of the full collection: about 4%.
EWS-Fli inh – EWS/Fli-driven NR0B1 reporter inhibitors, primary screen, A673 cells, NR0B1 luciferase, luminescence, MLPCN library | viability-normalised | inhibition, % at 12.6 µM | 350,000 compounds, 0.67% hits | AID 651661, 2012;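 active means mean inhibition of at least 50% after viability correction, with every replicate also passing that limit; inconclusive means mean reaches 50% but only one of two replicates passes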;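 further: firefly luciferase signal divided by Alamar Blue viability fluorescence both relative to DMSO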
MITF act – activators of MITF-driven TRPM1 promoter reporter, primary screen, cell-based, SK-MEL-5, luciferase, single point | AID 588334, 2011 | SK-MEL-5 TRPM1-promoter luciferase, 24 h; % of positive control, neutral wells = 0 | 300,000 compounds, 0.75% hits | activation, % at 12.5 µM;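 active means mean activation of at least 80% with every replicate also reaching 80%; inconclusive means mean reaches 80% but some replicate falls short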
Wnt act – Wnt/beta-catenin pathway activators, primary screen, cell-based, plate reader, single point. 300,000 compounds, 1.2% hits. Wnt/beta-catenin reporter cell assay, activator. activation, % at 9.35 µM; in the data active means activation above about 30%, passing the limit was not always enough; inconclusive means no clear call, values can overlap the other calls
esBAF inh – Bmi1 luciferase reporter increase in mESCs, primary screen, esBAF inhibitor project, mouse ES cells, Bmi1 luciferase knock-in, single point; 24 h; 100% = twice the neutral-well signal; reporter increase, % at 12.5 µM; 350,000 compounds, 2% hits; in the data active means activation above about 40%; inconclusive means no clear call, values can overlap the other calls;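 further: a rise in the Bmi1 reporter signal indicates esBAF inhibition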
TRPM1 prom inh – inhibitors of MITF-dependent TRPM1 promoter reporter, primary screen, cell-based, SK-MEL-5, single point, luciferase. SK-MEL-5 TRPM1 promoter luciferase, 24 h. inhibition, % at 12.5 µM. 330,000 compounds, 0.83% hits;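 active means mean inhibition across replicates of 60% or more, whatever share of single replicates reaches that level; inconclusive means some that reach 60%, reason not given; inactive means mean inhibition across replicates below 60%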
PAX8 reporter – inhibitors of PAX8-driven TPO luciferase reporter, primary screen, RMG-I cells, single concentration. inhibition, % at 12.6 µM. 360,000 compounds, 1.2% hits. SteadyGlo, 24 h. AID 652154, 2013;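 active means mean replicate inhibition at least 60% with every replicate also reaching 60%; inconclusive means only one of the two criteria is met; inactive means mean below 60% and not all replicates reaching 60%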;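 further: luciferase light reporting Pax8 driven TPO promoter activity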
Hits are given with their value; . = inactive; ? = inconclusive; / = not tested or not shown.

SMILES | EWS-Fli inh | MITF act | Wnt act | esBAF inh | TRPM1 prom inh | PAX8 reporter
CCSc1nnc(NC(=O)c2ccccc2)s1 | . | 104 | . | / | . | .
Nc1nc(CCl)nc(N(c2ccccc2)c2ccccc2)n1 | . | / | . | / | / | 99.2
COc1ccc(/C=C/c2nc3ccccc3n2C)cc1 | 80.7 | . | . | . | . | 88.2
O=S(=O)(c1ccccc1)n1ccc(-c2cnc(-c3ccccc3)s2)n1 | / | 97.8 | 44.8 | / | . | .
Cc1ccsc1CN(C)C(=O)c1cc(S(=O)(=O)N2CCOCC2)ccc1N1CCCC1 | . | . | 44 | . | . | .
O=C(Nc1ccccc1)Nc1cc(OCC(F)(F)F)cc(OCC(F)(F)F)c1 | . | . | . | / | 85 | 95
C[C@@H]1CN([C@H](C)CO)C(=O)c2cc(NC(=O)Nc3ccc4c(c3)OCO4)ccc2O[C@@H](C)CCCCO[C@H]1CN(C)Cc1ccc(C(F)(F)F)cc1 | 66.4 | / | / | . | / | 84.8
O=C(NC1CCC(O)CC1)c1ccc(-c2ccc(Cl)cc2)o1 (stereo unspecified) | . | . | . | 64 | . | .
Oc1oc(-c2ccccc2)nc1C=NCc1ccccc1 | / | 103 | . | 56 | . | /
CN(C)c1ccc(N=Cc2nc(-c3ccccc3)oc2O)cc1 | / | . | / | / | . | /
CCOC(=O)C(=O)N(Nc1ccc(C)cc1)c1ccc(C)cc1 | . | . | 44 | / | . | .
CN(C)P(=O)(Nc1cccc2ccccc12)Nc1cccc2ccccc12 | . | / | . | . | / | .
C[C@@H]1CN([C@H](C)CO)C(=O)c2cc(C#Cc3cccnc3)cnc2O[C@@H]1CN(C)C(=O)CC1CC1 | . | / | / | . | / | /
CO[C@@H]1CN(C)C(=O)c2cc(NC(=O)c3ccccc3)ccc2OC[C@H](C)N(C(=O)C2CC2)C[C@H]1C | . | / | / | . | / | /
COc1cc(-c2nnc(COC(=O)c3cccn3C)o2)cc(OC)c1OC | . | . | . | / | . | .
C/C(=N\NC(=O)C1COc2ccccc2O1)c1ccc(C)o1 (stereo unspecified) | / | . | . | / | . | .
CCN(Cc1ccccc1)S(=O)(=O)c1ccc(C(=O)N(CCCN(C)C)c2nc3cc4c(cc3s2)OCO4)cc1 | . | . | . | . | 93.1 | .
O=C(NCCOc1ccccc1)c1cc2ccccc2o1 | / | 102.4 | . | . | . | .
CN1CCN(C(=O)C2CCCN(S(=O)(=O)c3ccc(F)cc3)C2)CC1 (stereo unspecified) | / | . | . | / | . | .
Cc1cccc(-c2noc(-c3csc([C@@H]4C[C@H](O)[C@@H](CO)O4)n3)n2)c1 | . | / | 46.2 | . | / | .
O=C(Nc1ccccn1)Nc1ccccc1Cl | . | / | . | 53.1 | . | .
COc1ccccc1-c1c(C(F)(F)F)oc2cc(OC(=O)c3ccc([N+](=O)[O-])cc3)ccc2c1=O | . | . | . | 66.7 | . | .
COc1ccc2nc(Nc3nc(C)c(C(C)=O)s3)sc2c1 | / | . | 56 | . | . | .
CCC(O)(CC)C(=O)N(Nc1ccc(C)cc1)c1ccc(C)cc1 | . | / | . | . | . | .
C[C@H](CO)N1C[C@H](C)[C@H](CN(C)S(=O)(=O)c2cccs2)OCCCC[C@H](C)Oc2ccc(NC(=O)Nc3ccc(C(F)(F)F)cc3)cc2C1=O | . | / | / | . | / | 75
SMILES | EWS-Fli inh | MITF act | Wnt act | esBAF inh | TRPM1 prom inh | PAX8 reporter
COc1ccc(OCC(=O)Nc2ccc3c(c2)nc(CCN2CCN(c4ccccn4)CC2)n3C)cc1 | . | / | . | . | / | .
C[C@H](NC(=O)C[C@H]1C[C@@H]2c3cc(NC(=O)Cc4ccncc4)ccc3O[C@@H]2[C@H](CO)O1)c1ccccc1 | . | / | / | . | / | .
CCc1ccc(NC(=O)c2cnn3c(C(F)F)cc(C)nc23)cc1 | . | . | / | . | . | .
CCOC(=O)Cc1cnc(NC(=O)c2ccccc2)s1 | . | . | . | 51.1 | . | /
CC(=O)c1sc(NC(=O)C2COc3ccccc3O2)nc1C (stereo unspecified) | . | / | 36 | . | / | .
CO[C@@H]1CN(C)C(=O)c2ccc(NC(C)=O)cc2OC[C@@H](C)N(C(=O)C2CCCCC2)C[C@H]1C | . | / | / | . | / | .
Nc1ccc2nc(Cc3ccccc3)[nH]c2c1 | . | . | . | ? | . | .
O=C(C[C@@H]1C=C[C@@H](NC(=O)Nc2ccccc2F)[C@@H](CO)O1)NCc1ccccc1 | . | / | / | / | / | /
O=C(C1CC1)N1CC(=O)N2[C@@H](CO)[C@@H](c3ccc(C#CC4CCCC4)cc3)[C@@H]2C1 | . | / | / | / | / | .
CCOC(=O)c1sc(NC(=O)c2ccc(S(=O)(=O)N(C)C)cc2)cc1C | / | / | . | . | . | .
O=[N+]([O-])c1ccc(-c2ccc(/C=N/Nc3nc(NCc4ccccc4)nc(N4CCOCC4)n3)o2)cc1 | / | . | . | / | 77.0 | .
Nc1c(N(C(=O)Nc2ccc(Cl)c(Cl)c2)C2CCCC2)c(=O)[nH]c(=O)n1Cc1ccccc1 | / | . | / | . | 77 | /
OC[C@H]1O[C@H](c2nc(-c3nc(-c4cccs4)no3)cs2)C[C@@H]1O | . | / | . | . | / | .
CC(=O)n1cc(CO)c2ccccc21 | . | . | . | . | . | /
O=C(C[C@H]1CC[C@@H]2[C@H](COC[C@@H](O)CN2C(=O)c2ccncc2)O1)NC1Cc2ccccc2C1 | . | / | / | . | / | .
CCc1ccc(CN(C)C(=O)c2cc(S(=O)(=O)N3CCOCC3)ccc2N2CCCC2)cc1 | . | . | . | . | . | .
Cc1cc(Sc2nc(N)ncc2[N+](=O)[O-])ncn1 | . | . | . | . | . | .
Cn1ccc(-c2ccccc2)n1 | . | . | . | . | . | .
CCn1c(SCC(=O)c2ccc(C)cc2)nnc1-c1ccoc1C | / | / | . | 88.4 | . | .
Cc1noc(C)c1NC(=O)Nc1cccc2c1O[C@H](CN(C)Cc1ccc(-c3ccccc3)cc1)[C@@H](C)CN([C@H](C)CO)C2=O | . | / | / | . | / | 62
CN(C)CCCNS(=O)(=O)c1ccc(N2CCN(Cc3ccc4c(c3)OCO4)CC2)c([N+](=O)[O-])c1 | 52 | . | . | . | . | .
